Experimental data taken from PubChem BioAssay (Tox21).
Results filed as inconclusive are left out. A number with no mark means an inactive call. The source made the active and inactive calls. Calls follow the shape of the dose curve; as a rule, active = well fitted cell-killing curve with a large enough effect in the repeat runs; inconclusive = weak or mixed curves, or effect the other way; inactive = flat fitted curve, though single readings scatter.

Assay: qHTS RealTime-Glo MT Cell Viability Assay in HEK293 cells - 8 hour (AID 1224887); also: nearly all actives have a fitted effect of over 50% in size; as to activity change, negative = cytotoxicity: top concentration of the series differs between compounds
Conditions: RealTime-Glo luminescence; series mostly up to 76.8 µM; activity change, negative = cytotoxicity: at the top concentration
Source text: U.S. Tox21 Program National Center for Advancing Translational Sciences [NCATS] NIH Chemical Genomics Center [NCGC] U.S. Environmental Protection Agency [EPA] National Institutes of Environmental Health Sciences [NIEHS] National Toxicology Program [NTP] U.S. Food and Drug Administration [FDA] Tox21 Assay Overview: Measure of cell viability is critical in the cell-base assay. Analysis of cell viability is necessary for the characterization of cell responses to cytotoxic drugs and environmental stress. A RealTime-Glo MT Cell Viability Assay to monitor cell viability in real time of continues cell culture during 40 hours of compound treatment was used to screen Tox21 10K library compounds in Hek293 cells. The RealTime-Glo MT Cell Viability Assay is a nonlytic, homogeneous, bioluminescent method to measure cell viability in real time using a simple, plate-based method. The assay involves adding NanoLuc luciferase and a cell-permeant prosubstrate to cells in culture. Viable cells reduce the proprietary prosubstrate to generate a substrate for NanoLuc luciferase. This substrate diffuses from cells into the surrounding culture medium, where it is rapidly used by the NanoLuc Enzyme to produce a luminescent signal. The signal correlates with the number of viable cells, making the assay well suited for cytotoxicity studies.
Tox21 Assay Protocol Summary: The mixture of Hek293 cell suspension and reagents were dispensed at 600cells/6 ul/well in 1536-well tissue culture treated black solid bottom plates using a Multidrop dispenser. After the assay plates were incubated at a 37 C/5% CO2 incubator for 5 hours, 23 nL of compounds dissolved in DMSO, positive and negative controls was transferred to the assay plate by a pintool work station. The plates were incubated at 37 C for 40 hours. The luminescence intensity were measured at 0h, 8h, 16h, 24h, 32h and 40h time points using ViewLux plate reader during compound treatment.
% is scaled to controls: 0 for no effect and ±100 for the full control effect; potency is read from the fitted curve at half-maximal effect.

Structure (SMILES)	activity change, negative = cytotoxicity	Potency
OC[C@H]1O[C@@H](OCCc2ccc(O)cc2)[C@H](O)[C@@H](O)[C@@H]1O	8.94% [at 35.3 µM]	–
CN(C)CCCN1c2ccccc2Sc2ccccc21	-0.469% [at 35.3 µM]	–
C=C(C)C(=O)OCC	9.31%	–
O=C(O)C1(C(=O)Nc2ccc(Cl)cc2Cl)CC1	-20.3%	–
CCOCC(O)COc1ccc(NC(=O)CC[S+](C)C)cc1 (stereo not given)	-1.16% [at 35.3 µM]	–
Cc1nn(C)c(Oc2ccccc2)c1/C=N/OCc1ccc(C(=O)OC(C)(C)C)cc1	-36.3%	–
NS(=O)(=O)c1ccc(N2CCCCS2(=O)=O)cc1	0.208% [at 35.3 µM]	–
CN(C)CCN(Cc1ccccc1)c1ccccn1	-12.5% [at 35.3 µM]	–
CC(=O)c1cccc([N+](=O)[O-])c1	-1.06%	–
CN(C)c1ccc(C(c2ccccc2)c2ccc(N(C)C)cc2)cc1	-22%	–
CCc1cc(C2=C(C(=O)O)N(c3ccccc3C(F)(F)F)S(=O)(=O)c3ccccc32)cc2c1OCO2	-2.86%	–
CC1CCC(=O)C1=O (stereo not given)	1.59%	–
O=C1OC(CN2CCOCC2)CN1/N=C/c1ccc([N+](=O)[O-])o1 (stereo not given)	0.97% [at 35.3 µM]	–
CCNc1cc(O)ccc1C	-1.83%	–
OC(C#CCN1CCCC1)(c1ccccc1)c1ccccc1	-9.53% [at 35.3 µM]	–
CCCCCCCCCCCCCCCCCCOS(=O)(=O)O	-25.3%	–
Cc1ccc(C(C)OC(=O)C2(C)CCC(C(=O)O)C2(C)C)cc1 (stereo not given)	5.76% [at 35.3 µM]	–
OCCN1CCN(CCCN2c3ccccc3C=Cc3ccccc32)CC1	-2.13% [at 35.3 µM]	–
O=C(O)c1ccccc1Cl	0.692%	–
Cc1oc(-c2ccccc2)nc1CCOc1cccc2c1ccn2CCC(=O)O	-0.0901%	–

Structure (SMILES)	activity change, negative = cytotoxicity	Potency
CCOC(=O)C(=O)CCc1ccccc1	0.786% [at 35.3 µM]	–
CCCCc1ncc(/C=C(\Cc2cccs2)C(=O)O)n1Cc1ccc(C(=O)O)cc1	0.178% [at 35.3 µM]	–
NCC(=O)CCC(=O)O	16.8% [at 35.3 µM]	–
CCCCNc1ccc(C(=O)OCCOCCOCCOCCOCCOCCOCCOCCOCCOC)cc1	-25.3% [at 35.3 µM]	–
CCn1cc(C(=O)O)c(=O)c2cnc(N3CCNCC3)nc21	3.64% [at 35.3 µM]	–
Cc1ccccc1S(=O)(=O)O	11%	–
CN1Cc2cc(C(=O)N3CCC(C4CCNCC4)CC3)ccc2NC(CC(=O)O)C1=O (stereo not given)	1.2% [at 35.3 µM]	–
O=P(O)(OCc1ccccc1)OCc1ccccc1	2.46%	–
OC(CN1CCC(Cc2ccc(F)cc2)CC1)c1ccc(Cl)cc1 (stereo not given)	–	16.9 µM (active)
CCCCC(=O)OCC(=O)[C@H]1[C@H](C)C[C@H]2[C@@H]3C[C@H](F)C4=CC(=O)C=C[C@]4(C)[C@@]3(F)[C@@H](O)C[C@@]21C	-1.97% [at 35.3 µM]	–
C=C(C)C(=O)OCCO	3.99%	–
Nc1cc(C(=O)O)c(O)c(S(=O)(=O)O)c1	6.59%	–
O=CC1CC=CCC1 (stereo not given)	10.5%	–
Cn1c(=O)cc(Oc2ccc(F)cc2F)c2cnc(NCC(C)(C)O)nc21	-23.3%	–
ClCCOCCOCCCl	3.54%	–
O=C(OCCc1ccccc1)c1ccccc1	-12%	–
CCCCCCCC/C=C\CCCCCCCC(=O)OCC	4.96%	–
CC1=CC=C(C(C)C)CC1	4.1%	–
CC(=O)NO	-1.49% [at 35.3 µM]	–
COC(C)OC	2.6%	–
